Bioassay records: PubChem, National Center for Advancing Translational Sciences (NCATS)
Sampled rows, rich in hits. Any-hit rate of the full collection: about 1.3%.
EPAC2 agonist – activates human EPAC2 exchange factor | Q8WZA2 | EPAC2 activation, biochemical qHTS; response scale: 100% = 6.5 mM cAMP response | Potency, µM (series often up to 154 µM), without a hit: at the top dose activation, actives largely listed as activators | hit rate 0.079% among 360,000; note: nearly all actives have a fitted effect of over 50% in size
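Compounds were titrated in qHTS against a Rap1B-BODIPY-GDP (250 nM) complex with EPAC2 (100 nM) and GDP (50 uM). BODIPY-GDP release tracked at 480/540 nm over 30 min at room temperature, normalized to 6.5 mM cAMP.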
ALOX12 inh – blocks human arachidonate 12S-lipoxygenase. P18054. purified 12hLO, xylenol orange hydroperoxide absorbance. hit rate 1.1% among 580,000. AID 1671190. Potency, µM (titrated, usually from 108 µM), without a hit: at the highest dose activity change, negative = inhibition, most hits filed as inhibitors; note: % is set by controls: 0 for no effect and ±100 for the full control effect
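Hydroperoxide product was detected by ferrous iron/xylenol orange as the 573 to 405 nm absorbance ratio. Arachidonic acid at 40 uM (final) was turned over for 30 min at room temperature by 150 nM human 12hLO, pH 7.0 Hepes buffer, after 15 min compound preincubation.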
EPAC1 antagonist – EPAC1 (human) antagonism. EPAC1 GEF assay, Rap1b-BODIPY-GDP exchange fluorescence. Potency, µM (doses to about 115 µM), for inactives: at the top dose activity change, negative = inhibition, actives largely listed as inhibitors. hit rate 0.14% among 360,000. AID 720709;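 note: plate controls were vehicle for no effect and positive control for full effect; nearly all actives have a fitted effect of over 50% in size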
Target sequence (O95398 whole entry, looked up): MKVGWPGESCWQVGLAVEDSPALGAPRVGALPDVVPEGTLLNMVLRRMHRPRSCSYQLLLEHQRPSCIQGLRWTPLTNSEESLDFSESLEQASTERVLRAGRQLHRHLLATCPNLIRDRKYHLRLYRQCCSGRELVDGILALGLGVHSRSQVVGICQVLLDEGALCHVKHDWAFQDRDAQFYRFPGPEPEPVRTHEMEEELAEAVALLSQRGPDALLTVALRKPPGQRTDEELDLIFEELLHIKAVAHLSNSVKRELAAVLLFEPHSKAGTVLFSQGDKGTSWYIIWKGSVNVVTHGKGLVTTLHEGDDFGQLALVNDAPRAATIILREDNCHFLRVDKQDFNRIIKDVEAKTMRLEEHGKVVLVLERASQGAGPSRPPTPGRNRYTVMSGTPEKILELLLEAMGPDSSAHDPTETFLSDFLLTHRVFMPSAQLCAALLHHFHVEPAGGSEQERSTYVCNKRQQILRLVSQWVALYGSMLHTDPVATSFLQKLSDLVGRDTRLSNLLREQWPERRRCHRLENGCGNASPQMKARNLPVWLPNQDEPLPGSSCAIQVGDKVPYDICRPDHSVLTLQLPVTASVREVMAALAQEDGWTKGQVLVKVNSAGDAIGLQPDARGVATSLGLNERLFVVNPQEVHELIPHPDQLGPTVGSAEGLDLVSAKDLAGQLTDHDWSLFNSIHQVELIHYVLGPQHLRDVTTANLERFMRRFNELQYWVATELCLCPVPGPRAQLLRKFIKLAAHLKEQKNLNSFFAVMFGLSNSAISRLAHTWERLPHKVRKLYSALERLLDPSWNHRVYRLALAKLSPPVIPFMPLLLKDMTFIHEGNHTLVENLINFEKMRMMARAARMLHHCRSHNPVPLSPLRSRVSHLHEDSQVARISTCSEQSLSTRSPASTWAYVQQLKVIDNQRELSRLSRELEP
USP1-UAF1 inh – blocks the human USP1/UAF1 deubiquitinase complex. O94782. recombinant USP1/UAF1, Ub-Rhodamine cleavage fluorescence. Potency, µM (series often up to 57.1 µM), without a hit: at the top dose activity change, negative = inhibition, most hits filed as inhibitors. hit rate 0.23% among 390,000; note: % is set by controls: 0 for no effect and ±100 for the full control effect; nearly all actives have a fitted effect of over 60% in size
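In this screen, compounds sit with the deubiquitinase complex (1nM) for 15 min at room temperature before Ub-Rho is added at 150nM final. Fluorescence rise is then followed for 6 reads every 60 seconds.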
EPAC1 agonist – activates human EPAC1 exchange factor. EPAC1 agonist qHTS, biochemical assay; response scale: 100% = response to 6.5 mM cAMP. Potency, µM (highest dose often 154 µM), inactives show at the top dose activation, usual class: activators. hit rate 0.073% among 360,000. AID 720707; note: nearly all actives have a fitted effect of over 60% in size
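Nucleotide exchange assay: 100 nM EPAC1 with 250 nM Rap1B loaded with BODIPY-GDP and 50 uM GDP, room temperature. Fluorescence (480/540 nm) read every 5 min for 30 min; signal change normalized to 6.5 mM cAMP as full agonist.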
EPAC2 antagonist – blocks human EPAC2 exchange factor; Q8WZA2; EPAC2 GEF exchange of Rap1B-BODIPY-GDP, fluorescence; Potency, µM (titrated, usually from 114 µM), inactives show top-dose activity, negative = inhibition, most hits filed as inhibitors; hit rate 0.18% among 360,000; AID 720708; note: % is set by controls: 0 for no effect and ±100 for the full control effect; nearly all actives have a fitted effect of over 45% in size
The depositor's hits bear a star; i = inactive; ? = inconclusive; / = not tested or not shown; [ ] = dose if it differs, or a comment. Calls come from the whole dose curve; as a rule, active = well fitted curve in the direction sought with a large enough effect; inconclusive = small, poorly fitted or top-dose-only effect, or another doubt; inactive = no such curve, though single readings can be large; an effect the other way counts as inactive or inconclusive. Potency is the fitted concentration of half-maximal effect.

SMILES	EPAC2 agonist	ALOX12 inh	EPAC1 antagonist	USP1-UAF1 inh	EPAC1 agonist	EPAC2 antagonist
COc1cccc(C(=O)NC(=S)Nc2ccc(N(C)C)cc2)c1	17.6%	44.7µM*	-19.0%	-16.2%	11.9%	-6.1%
CCOC(=O)c1ccc(NC(=O)c2c(NCc3sccc3C)sc3c2CCCCC3)cc1	/	11.2µM*	/	?	/	/
Cc1cc(C)cc(NC(=O)c2nn(Cc3ccccc3)c(=O)c3ccccc23)c1	/	17.8%	/	/	/	/
CC(=O)c1coc2c1cc(O)c1ccccc12	1.3%	13.9%	0.0%	-14.1%	14.3%	-3.2%
CC(C)(C)c1ccc(C2C(C(=O)c3ccco3)=C(O)C(=O)N2CC2CCCO2)cc1 (centres undefined)	-8.8%	22.4µM*	-11.6%	-20.6%	-3.8%	-7.1%
COc1cc(/C=C2\SC(=Nc3ccc(Cl)c(C(=O)O)c3)NC2=O)c(Br)c(Br)c1O	22.5%	?	?	17.8µM*	22.5%	?
COCCCn1cc(CN2CC(N3CCN(Cc4cccc(C)c4)CC3)CS2(=O)=O)nn1 (centres undefined)	9.6%	11.2µM*	8.4%	/	-4.0%	1.6%
Cc1nnc(N2C(=O)C(O)=C(C(=O)c3ccco3)C2c2ccc(C(C)C)cc2)s1 (centres undefined)	-20.5%	44.7µM*	-12.7%	-9.7%	-3.9%	1.7%
Cc1ccc(CN2CCN(C(=O)c3cccc4ccccc34)CC2)cc1	-0.2%	1.26µM*	-11.8%	-12.6%	-5.5%	0.3%
Cc1cc(=O)oc2cc(OC(C)C(=O)NC3CC(C)(C)NC(C)(C)C3)ccc12 (centres undefined)	/	6.7%	/	/	/	/
Cc1[nH]c2ccccc2c1/C=N/N=C(c1ccccc1)c1ccccc1	/	-30.3%	/	/	/	/
Cc1ccccc1COC(=O)/C=C/c1ccc2ccccc2n1	/	-17.2%	/	/	/	/
CCN=c1scc(C)n1/N=C/c1cc(Br)c(O)c(Br)c1	-1.9%	25.1µM*	?	-24.5%	-4.9%	-14.1%
CCCn1cnc2nc(CSc3ccccc3NC(=O)COc3cccc(F)c3)cc(=O)n21	/	-13.8%	/	/	/	/
Cc1ccc(OC2(C(=O)NC(C)c3cn4ncsc4n3)CCNCC2)cc1 (centres undefined)	/	14.1µM*	/	/	/	/
COC(=O)c1cc2c(c3c4ccccc4n(S(=O)(=O)c4ccc(OC)cc4)c13)C(=O)N(Cc1ccc(N(C)C)cc1)C2	/	-24.2%	/	/	/	/
O=C(CNc1cc(S(=O)(=O)N2CCCCC2)ccc1N1CCCCC1)Nc1ccc(F)cc1	/	10µM*	/	/	/	/
c1ccc(-c2nc(CSC3=NCCCN3)cs2)cc1	/	15.8µM*	/	/	/	/
COc1cccc(C2CCCN2Cc2nc(-c3cccc(Cl)c3)no2)c1 (centres undefined)	/	-3.3%	/	/	/	/
CCN(CC)c1ccc2cc(-c3nc(-c4ccc(OC)cc4)cs3)c(=O)oc2c1	-380.6%	-8.6%	230.9%	i	-85.8%	5.62µM*
O=C(O)Cc1sc(Nc2ccccc2)nc1-c1ccccc1	/	0.0%	/	-22.1%	/	/
Cc1cccc([C@H]2[C@@H]3C=CCC[C@@H]3C(=O)N2Cc2ccccc2)c1	8.0%	28.2µM*	-14.9%	-29.7%	-3.2%	?
CC(C)COc1ccc(CNC(=S)Nc2ccccc2)cc1Cl	-3.8%	31.6µM*	-18.6%	-23.0%	5.1%	-27.4%
Cc1ccc(/C=C2\CCCC3=C2NC(=S)NC3c2ccc(C)cc2)cc1 (centres undefined)	-7.7%	?	?	-1.9%	9.7%	-16.5%
CCOc1ccc(CNC(=S)N/N=C/c2ccc(OC)c(OC)c2)cc1	-5.9%	14.1µM*	-6.2%	-7.7%	16.3%	-7.1%
SMILES	EPAC2 agonist	ALOX12 inh	EPAC1 antagonist	USP1-UAF1 inh	EPAC1 agonist	EPAC2 antagonist
C/C(=N/Nc1ccccc1)c1ccc(Cl)s1	/	5.01µM*	/	/	/	/
C[C@]12CC[C@@H]3c4cc(O)c(O)cc4CC[C@H]3[C@@H]1CC[C@@H]2O	3.4%	7.94µM*	-7.3%	-9.4%	-17.7%	-13.0%
COC(=O)C1CCN(Cc2cc(=O)oc3ccc(Cl)cc23)CC1	/	15.8µM*	/	/	/	/
CCOc1cc(NC(=S)NCC2CCCO2)c(OCC)cc1NC(=O)c1ccccc1C (centres undefined)	0.3%	-31.7%	-4.0%	-15.8%	4.7%	-4.9%
CC1CCC(C(C)C)C2=C1C(C#N)(C#N)C(C#N)(C#N)C(c1ccccc1)N2 (centres undefined)	14.0%	39.8µM*	2.2%	-23.5%	-2.2%	-3.0%
CC(C)CCNc1nc(C(=O)Nc2nccs2)cs1	/	47.8%	/	/	/	/
CCCNc1c(NC(=O)NC2(CC(=O)OCC)CCCCC2)c(=O)oc2ccccc12	/	18.1%	/	/	/	/
Cc1ccc(Nc2n[nH]c(=S)s2)cc1F	4.6%	39.8µM*	-0.7%	-7.4%	-5.6%	-2.0%
O=C(O)CCCN1C(=O)/C(=C/c2cn(-c3ccccc3)nc2-c2cccs2)SC1=S	?	?	20.4%	?	56.2µM*	83.5%
CC(C)C/C=C(\C=O)c1ccccc1	/	14.4%[176 µM]	/	/	/	/
Cc1sc(NC(=O)CCCC(=O)O)c(C#N)c1C	2.8%	-6.0%	-15.0%	-14.6%	0.1%	2.6%
O=C1S/C(=C\c2ccc(N3CCOCC3)o2)C(=O)N1Cc1ccc(F)cc1	112µM*	/	1.2%	5.62µM*	7.4%	-2.6%
Cc1cccc(NC(NC(=O)c2ccc(Br)cc2)C(Cl)(Cl)Cl)c1 (centres undefined)	/	-28.4%	/	/	/	/
CC1=NN(Cc2ccccc2)C(=O)C1C(c1ccc(Cl)cc1)C(C#N)C#N (centres undefined)	-0.9%	39.8µM*	?	-17.5%	7.0%	-14.3%
CC(C)c1nnc(NC(=O)c2c[nH]c3ccccc3c2=O)s1	/	-4.6%	/	/	/	/
O=C(NC1CCOC2(CCOCC2)C1)c1cn(CCN2CCNCC2)nn1 (centres undefined)	/	22.4µM*	/	/	/	/
S=C1NCCc2ccccc2C1c1ccccc1 (centres undefined)	-4.7%	35.5µM*	5.0%	-8.8%	4.5%	-0.2%
Cc1nn(-c2cccc(Cl)c2)c2nc(-c3ccco3)cc(C(=O)O)c12	-0.4%	39.8µM*	-18.3%	-24.6%	-12.5%	-4.4%
COCCNC(=O)CSc1cc(C)c2cc(C)cc(C)c2n1	/	42.6%	/	/	/	/
COc1ccc(Nc2cc(C)c3cc(C)ccc3n2)cc1	/	17.8µM*	/	/	/	/
N#C/C(=C\c1ccc(O)c(O)c1)C(=O)Nc1ccccc1	5.6%	50.1µM*	-22.9%	?	-17.4%	-2.0%
CCc1ccccc1N1CC(c2nc3ccccc3n2CCC2CCCCC2)CC1=O (centres undefined)	/	28.2µM*	/	-3.1%	/	/
COC(=O)C1=C(C)NC(=O)NC1c1ccc(-c2ccc(Cl)cc2)o1 (centres undefined)	1.5%	-25.1%	-1.7%	-11.8%	-6.9%	21.7%
S=C(NCCc1ccccc1)N/N=C/c1ccccc1Br	/	35.5µM*	/	/	/	/
O=C1Nc2ccccc2CN(Cc2ccc(Cl)cc2)C12CCNC2 (centres undefined)	/	20µM*	/	/	/	/
Cc1[nH]n(-c2ccccc2)c(=O)c1Sc1ccc(Cl)cc1	-5.3%	?	-0.4%	-7.0%	-0.4%	23.6%
CCc1cccc(C)c1NC(=O)c1cccc(C(=O)Nc2c(C)cccc2CC)c1	/	-28.0%	/	-23.6%	/	/
